According to PubChem BioAssay (NCATS):
Where “and” joins values, the source holds several entries; their conditions need not be identical. Equal values may be shown once. A number with no mark means an inactive call. Records with an inconclusive call do not appear. Entries that show only a call come without a potency. Calls of active or inactive are those of the source. Unless noted, the call rests on the fitted dose curve; in most records, active means well fitted curve in the direction sought with a large enough effect; inconclusive means small, poorly fitted or top-dose-only effect, or another doubt; inactive means no such curve, though single readings can be large; an effect the other way counts as inactive or inconclusive.

How the values were obtained:
[1] = Cell Viability - Jurkat (AID 426;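 active means dose-dependent loss of cell ATP signal giving a full or clear fitted curve, ranked by lower potency value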; further: potency means the concentration at half of the fitted maximal effect); settings: qHTS
Outline: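 qHTS, 1536-well; Jurkat E6-1, 5000 cells/well, complete medium; cpd 40 hr, 37 °C; CellTiter-Glo 20 min RT; luminescence. AC50 by Hill fit.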

[2] = Cell Viability - NIH 3T3 (AID 541); settings: NIH 3T3 cell viability, qHTS; activity change, negative = cytotoxicity: at 92.2 µM (top of the series); further: nearly all actives have a fitted effect of over 25% in size; further: potency means the concentration at half of the fitted maximal effect
Outline: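 Luminescent ATP signal (CellTiter-Glo) served as the viability read-out after NIH 3T3 cells were exposed to compounds over a concentration range for 40 hr at 37 °C. Hill-equation modelling of concentration-response data gave AC50.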

[3] = Cell Viability - Mesenchymal (AID 546); settings: mesenchymal cells viability, qHTS; series mostly up to 91.7 µM;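 further: cells exposed to compound for 40 hours before reading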
Outline: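 Normal human renal glomerulus-derived kidney mesenchymal cells, 1000 per well in complete medium, were treated with compounds for 40 hr at 37 °C. Viability was read as intracellular ATP by CellTiter-Glo luminescence; AC50 values came from Hill-equation fits of qHTS concentration-response data.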

[4] = Cellular Toxicity (caspase-3) MRC-5 (AID 659); settings: MRC-5 cells, luminescence, normalized: DMSO 0%, 10 µM staurosporine 100%; series mostly up to 91.7 µM
Outline: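 Luminescence from caspase-cleaved aminoluciferin substrate (Caspase-Glo 3/7, 1 hr RT) reports caspase 3/7 activity in MRC-5 lung fibroblasts after 16 hr compound exposure. Normalized to DMSO basal and 10 uM staurosporine as 100%; AC50 from Hill fits.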

[5] = Cellular Toxicity (caspase-3) NIH 3T3 (AID 666); settings: NIH 3T3 caspase-3 activation, apoptosis/toxicity; series mostly up to 92.2 µM;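 further: caspase signal read after 16 h compound exposure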
Outline: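 Luminescence from aminoluciferin released by caspase-3/7 cleavage of a peptide substrate served as read-out. Mouse fibroblast NIH 3T3 cells were exposed to compounds over a concentration range for 16 hours, and AC50 values came from standard Hill modelling.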

[6] = MultiTox-Fluor Cytotoxicity Assay - LYMP1-002 - Live Cells (AID 955); settings: LYMP1-002 lymphoblastoid live-cell protease fluorescence viability; series mostly up to 46.1 µM
Outline: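 Read-out is live-cell protease activity (cell-permeant GF-AFC substrate, fluorescence Ex/Em=405/510), where a decrease indicates acute toxicity. Human lymphoblastoid cells were treated 16 hours at 37 C in a concentration series, and AC50 values came from standard Hill modelling.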

[7] = Cell Viability - LYMP1-003 - Assay at 24 hr (AID 963); settings: LYMP1-003 lymphoblastoid cell viability; series mostly up to 92.2 µM
Outline: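 Cells seeded at 2500/well, 5 hr at 37 C; compounds added; 24 hr at 37 C; CellTiter-Glo added, 30 min room temperature; luminescence read. Decrease in ATP taken as cytotoxicity, AC50 from Hill modelling.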

[8] = Cell Viability - LYMP2-015 (AID 971); settings: LYMP2-015 lymphoblastoid cell viability; series mostly up to 92.2 µM; further: nearly all actives have a fitted effect of over 55% in size
Outline: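 Luminescent ATP read-out (CellTiter-Glo) served as the viability measure after lymphoblastoid cells were exposed to compounds for 24 hours at 37 C. Concentration-response data were fitted with the Hill equation to give AC50.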

[9] = Cell Viability - LYMP2-024 (AID 988); settings: LYMP2-024 lymphoblastoid cell viability; series mostly up to 92.2 µM; further: nearly all actives have a fitted effect of over 60% in size
Outline: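 Steps: seed 2500 cells/well, 5 hr 37 C; add compound, 24 hr 37 C; add CellTiter-Glo, 30 min room temperature; read luminescence. AC50 derived by Hill modelling of concentration-dependent ATP loss.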

[10] = Cell Viability - LYMP1-002 - Assay at 24 hr (AID 993); settings: LYMP1-002 lymphoblastoid cells viability; series mostly up to 92.2 µM
Outline: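 Cells plated 2500/well, 5 hr 37 C; compounds added, 24 hr 37 C; CellTiter-Glo added, 30 min RT; luminescence read. Tetraoctylammonium bromide positive control. Hill-equation AC50.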

[11] = target: Vitamin D3 receptor (Homo sapiens) (UniProt P11473); experiment: qHTS assay for small molecule agonists of vitamin D receptor signaling (AID 588543; calls by dose curve); settings: HEK293T VDR-UAS-bla, beta-lactamase ratio, 16 h; series mostly up to 76.8 µM
Outline: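 Reporter cells (HEK293T, VDR-UAS-bla) were seeded in medium with 2% charcoal-stripped serum and incubated 5 h, then compounds in concentration series were added for 16 h at 37 °C. Stimulation was scaled between DMSO basal and 50 nM 1α,25-dihydroxyvitamin D3.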

[12] = target: Peroxisome proliferator-activated receptor alpha (Homo sapiens) (UniProt Q07869); experiment: qHTS assay for small molecule agonists of the peroxisome proliferator-activated receptor alpha (PPARalpha) signaling pathway (AID 651778); settings: PathHunter PPARalpha complementation, chemiluminescence, 6 h; hits give high values
Outline: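 Cells plated at 2,000/well and held overnight at 37 C, 5% CO2, then compound added by pin tool for 6 hr; after PathHunter detection reagent and 60 min at room temperature, chemiluminescence from enzyme complementation was read.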

[13] = target: Nuclear receptor ROR-gamma (Homo sapiens) (UniProt P51449); experiment: qHTS assay for small molecule antagonists of the retinoid-related orphan receptor gamma (ROR-gamma) signaling pathway (AID 651802); settings: ROR-gamma antagonist cell reporter assay; series mostly up to 92.2 µM;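 further: luciferase reporter luminescence driven by ROR response element; nearly all actives have a fitted effect of over 60% in size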
Outline: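 CHO, TET-inducible ROR + RORE-LUC reporter, 1536-well qHTS. Compound pinned, doxycycline added, 16hr 37C/5% CO2. ONE-Glo, 30 min RT, luminescence; signal drop scored as antagonism.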

[14] = qHTS assay for small molecule antagonists of the retinoid-related orphan receptor gamma (ROR-gamma) signaling pathway - cell viability counter screen (AID 720652; active means well fitted curve in the direction sought with a large enough effect in the repeat runs; an effect the other way counts as inactive or inconclusive;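 further: compound exposure lasted 16 hr before ATP read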); settings: RORgamma reporter cell line viability counter screen; series mostly up to 92.2 µM
Outline: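 Luminescence from CellTiter-Glo after 30 min at room temperature reported cellular ATP as the cytotoxicity measure. Cells were the CHO reporter line with doxycycline-induced ROR-gamma expression, exposed to compound for 16 hr at 37 C.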

[15] = qHTS assay for small molecule agonists of the antioxidant response element (ARE) signaling pathway measured by Nrf2-dependant transcriptional activity - cell viability counter screen (AID 720653; active means well fitted curve in the direction sought with a large enough effect in the repeat runs; an effect the other way counts as inactive or inconclusive); settings: ARE-bla HepG2 viability, CellTiter-Glo ATP luminescence, 16 h; hits give low values
Outline: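 ARE-bla HepG2 cells (2,000/well) rested 5 hrs at 37C/5% CO2, then exposed to compounds in DMSO for 16 hrs. Viability was read in the same wells as intracellular ATP by luminescence, 30 min at room temperature after reagent addition.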

[16] = qHTS assay for cell viability of the p53RE-bla HCT-116 cell line (AID 743292); settings: p53RE-bla HCT-116 viability, ATP luminescence, 16 h; series mostly up to 95 µM; further: nearly all actives have a fitted effect of over 55% in size
Outline: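 ATP-based luminescence, 16 h compound exposure at 37 C, p53RE-bla HCT-116 cells at 4,000/well.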

[17] = target: Nuclear receptor subfamily 1 group I member 2 (Rattus norvegicus) (UniProt Q9R1A7); experiment: qHTS assay for small molecule activators of the rat pregnane X receptor (rPXR) signaling pathway (AID 651751; call rule not given here); settings: rPXR reporter cells, luciferase (One-Glo), 24 h
[18] = qHTS assay for small molecule disruptors of the mitochondrial membrane potential - 5 hr assay (AID 651755; calls by dose curve; further: nearly all actives have a fitted effect of over 40% in size); settings: JC-1-type ratio dye; series mostly up to 92.2 µM
Outline: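 HepG2 cells, attached overnight at 37C, were exposed to compound or DMSO for 5 hr at 37C, 5% CO2. Mito-MPS dye was then added for 30 min, and fluorescence read at 490/535 nm (monomers) and 540/590 nm (aggregates).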

[19] = MultiTox-Fluor Cytotoxicity Assay - LYMP1-001 - Dead Cells (AID 946); settings: LYMP1-001 lymphoblastoid cells, dead-cell protease fluorescence; series mostly up to 92.2 µM
Outline: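 Seed 2500 LYMP1-001 cells/well, incubate 5 hr at 37 C; add compound, 16 hr at 37 C; add MultiTox-Fluor reagent, 60 min RT; read dead-cell fluorescence Ex/Em=485/520. Normalize to DMSO and 15 uM tetraoctylammonium bromide.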

[20] = Cell Viability - LYMP2-016 (AID 984); settings: LYMP2-016 lymphoblastoid cell viability, qHTS; series mostly up to 92.2 µM; further: nearly all actives have a fitted effect of over 55% in size
Outline: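 Cells were seeded at 2500 per well and rested 5 hr before a 24 hr compound exposure at 37 C. Viability was then gauged as cellular ATP by luciferase luminescence, with AC50 values fitted to the Hill equation.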

Peroxisome proliferator-activated receptor alpha (Homo sapiens), sequence (Q07869 whole entry, looked up): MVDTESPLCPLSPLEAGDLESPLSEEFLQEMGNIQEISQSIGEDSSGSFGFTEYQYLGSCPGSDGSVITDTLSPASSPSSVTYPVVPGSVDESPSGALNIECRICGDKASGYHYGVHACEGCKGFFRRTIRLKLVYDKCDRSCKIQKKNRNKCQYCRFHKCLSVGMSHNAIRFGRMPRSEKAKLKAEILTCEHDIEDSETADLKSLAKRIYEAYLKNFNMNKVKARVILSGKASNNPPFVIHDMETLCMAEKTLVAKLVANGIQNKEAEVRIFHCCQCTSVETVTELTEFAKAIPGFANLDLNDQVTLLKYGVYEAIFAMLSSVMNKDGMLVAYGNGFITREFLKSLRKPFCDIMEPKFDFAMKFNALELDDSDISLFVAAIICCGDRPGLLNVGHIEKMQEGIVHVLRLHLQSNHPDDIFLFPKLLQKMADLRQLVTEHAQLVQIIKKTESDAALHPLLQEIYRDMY
Nuclear receptor ROR-gamma (Homo sapiens), sequence (P51449 whole entry, looked up): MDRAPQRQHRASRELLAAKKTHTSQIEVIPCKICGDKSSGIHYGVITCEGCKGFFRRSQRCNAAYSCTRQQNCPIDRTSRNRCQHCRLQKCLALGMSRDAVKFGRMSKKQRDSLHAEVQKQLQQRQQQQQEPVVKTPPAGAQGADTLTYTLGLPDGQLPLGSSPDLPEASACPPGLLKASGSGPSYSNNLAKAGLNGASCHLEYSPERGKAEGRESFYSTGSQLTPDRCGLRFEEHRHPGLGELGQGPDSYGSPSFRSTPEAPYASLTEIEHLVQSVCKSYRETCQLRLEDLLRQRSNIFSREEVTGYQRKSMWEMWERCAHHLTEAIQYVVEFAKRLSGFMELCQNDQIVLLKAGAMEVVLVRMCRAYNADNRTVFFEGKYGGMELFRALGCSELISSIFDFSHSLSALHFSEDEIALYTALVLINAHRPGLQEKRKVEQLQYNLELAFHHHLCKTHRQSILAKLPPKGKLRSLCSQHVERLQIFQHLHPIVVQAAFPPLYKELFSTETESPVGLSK
Vitamin D3 receptor (Homo sapiens), sequence (P11473 whole entry, looked up): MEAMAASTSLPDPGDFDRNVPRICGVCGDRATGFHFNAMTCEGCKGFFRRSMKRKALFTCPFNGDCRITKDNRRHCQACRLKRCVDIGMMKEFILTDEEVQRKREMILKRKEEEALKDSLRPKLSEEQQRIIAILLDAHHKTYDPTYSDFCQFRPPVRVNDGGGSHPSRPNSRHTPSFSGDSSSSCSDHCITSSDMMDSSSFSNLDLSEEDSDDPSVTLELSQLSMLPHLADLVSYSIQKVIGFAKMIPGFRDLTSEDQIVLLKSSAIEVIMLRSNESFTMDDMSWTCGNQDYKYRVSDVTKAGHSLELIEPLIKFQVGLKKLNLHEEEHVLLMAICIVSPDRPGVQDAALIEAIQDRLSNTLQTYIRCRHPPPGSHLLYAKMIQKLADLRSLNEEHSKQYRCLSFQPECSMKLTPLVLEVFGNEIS
Nuclear receptor subfamily 1 group I member 2 (Rattus norvegicus), sequence (Q9R1A7 whole entry, looked up): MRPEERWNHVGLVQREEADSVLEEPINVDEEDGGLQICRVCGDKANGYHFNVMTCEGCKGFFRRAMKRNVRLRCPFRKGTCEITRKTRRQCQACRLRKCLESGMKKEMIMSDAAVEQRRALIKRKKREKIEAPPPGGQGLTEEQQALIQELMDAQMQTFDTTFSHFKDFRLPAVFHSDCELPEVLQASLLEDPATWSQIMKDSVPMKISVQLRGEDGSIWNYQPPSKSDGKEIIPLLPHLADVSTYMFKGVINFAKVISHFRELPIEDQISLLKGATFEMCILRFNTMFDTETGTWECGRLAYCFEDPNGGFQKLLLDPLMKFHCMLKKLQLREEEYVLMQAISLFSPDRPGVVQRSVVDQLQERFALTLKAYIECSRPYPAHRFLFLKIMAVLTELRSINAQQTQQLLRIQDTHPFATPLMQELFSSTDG

SMILES | Potency [1] | Potency [2] | Potency [3] | outcome [4] | Potency [5] | outcome [6] | outcome [7] | Potency [8] | Potency [9] | Potency [10] | outcome [11] | max response [12] | Potency [13] | Potency [14] | max response [15] | Potency [16] | max response [17] | Potency [18] | outcome [19] | Potency [20]
C/C=C/C=O | > 92 µM | inactive | inactive | inactive | inactive | inactive | inactive | inactive | inactive | inactive | inactive | 10% | inactive | inactive | -9.77% | inactive | 18.2% | – | – | –
CC(C)Br | > 92 µM | inactive | inactive | inactive | inactive | inactive | inactive | inactive | inactive | inactive | inactive | – | inactive | inactive | -6.22% | inactive | -2.97% | inactive | – | –
CC(C)(OOC(C)(C)c1ccccc1)c1ccccc1 | > 92 µM | inactive | inactive | inactive | inactive | inactive | inactive | inactive | inactive | inactive | inactive | -0.439% and 3.52% | inactive | inactive | – | inactive | -3.9% and 4.2% | inactive | – | –
C=CCO | > 92 µM | inactive | inactive | inactive | inactive | inactive | inactive | inactive | inactive | – | – | -7.9% | – | inactive | 1.93% | inactive | -2.14% | inactive | inactive | inactive
CCCCC(=O)Cl | > 92 µM | inactive | inactive | inactive | inactive | inactive | inactive | inactive | inactive | – | inactive | -8.92% | inactive | inactive | 2.67% | inactive | 6.67% | inactive | inactive | inactive
CCOC(=O)C1OC1(C)c1ccccc1 (configuration not stated) | > 92 µM | inactive | inactive | inactive | inactive | inactive | inactive | inactive | inactive | inactive | – | 4.47% | inactive | inactive | -18.9% | inactive | -3.02% | inactive | – | inactive
BrCC(Br)C1CCC(Br)C(Br)C1 (configuration not stated) | > 92 µM | – | inactive | inactive | inactive | inactive | – | inactive | inactive | – | – | 4.79% | inactive | inactive | -1.58% | inactive | -6.51% | inactive | inactive | –
ClCCOCCCl | > 92 µM | inactive | – | inactive | inactive | inactive | inactive | inactive | inactive | – | – | -1.95% | inactive | inactive | -1.62% | – | -1.5% | inactive | inactive | inactive
Oc1ccc(Cl)c(Cl)c1Cl | > 92 µM | inactive | inactive | inactive | inactive | inactive | inactive | inactive | inactive | inactive | inactive | – | – | inactive | 13.8% | inactive | 8.33% | – | inactive | inactive
Cc1ccc(N)cc1C | > 92 µM | inactive | inactive | – | inactive | inactive | inactive | inactive | inactive | inactive | inactive | -0.229% | inactive | inactive | -7.17% | inactive | – | inactive | inactive | inactive
CC12CC1(C)C(=O)N(c1cc(Cl)cc(Cl)c1)C2=O (configuration not stated) | > 92 µM | inactive | inactive | – | inactive | inactive | inactive | inactive | inactive | – | inactive | -1.35% and -2.97% | inactive | – | -1.37% and -4.13% | inactive | 12.6% and 11% | – | inactive | inactive
CCCCNC(=O)n1c(NC(=O)OC)nc2ccccc21 | 3.28 µM (active) | 5.01 µM (active) | – | – | inactive | inactive | inactive | inactive | inactive | inactive | inactive | – | inactive | inactive | 2.42% and 7.38% | inactive | – | inactive | inactive | inactive
CCCCC#N | > 92 µM | inactive | inactive | inactive | inactive | inactive | inactive | inactive | inactive | inactive | – | -3.73% | inactive | inactive | – | inactive | -0.572% | inactive | inactive | inactive
c1ccc(C2CO2)cc1 (configuration not stated) | > 92 µM | inactive | inactive | – | – | inactive | inactive | inactive | inactive | – | inactive | 0.189% | inactive | inactive | – | inactive | -1.42% | inactive | inactive | inactive
